Measured values published in PubChem BioAssay (Tox21).
Where “and” joins values, the source holds several entries; their conditions need not be identical. Equal values may be shown once. Results filed as inconclusive are left out. A call without a number means that no potency is given here. Where a structure was tested more than once in an assay, its records may differ in their call. Calls of active or inactive are those of the source. Unless noted, the call rests on the fitted dose curve.

Assay: qHTS assay to identify small molecule antagonists of the sonic hedgehog signaling (Shh) pathway - cell viability counter screen (AID 1259367; active means well fitted cell-killing curve with a large enough effect in the repeat runs; further: nearly all actives have a fitted effect of over 55% in size)
Conditions: NIH/3T3 Gli1-Luc viability, CellTiter-Fluor, 24 h; series mostly up to 92.4 µM; viability change, negative = cytotoxic: at the top concentration
Outline: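 After a 4 hr settling period, 3T3 Gli1-Luc cells were treated with DMSO-dissolved chemicals and conditioned medium, kept 24 hr at 37C in 5% CO2, and assayed for viability by CellTiter-Fluor fluorescence following 1 hr reagent incubation.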

Q: With `COC(=O)c1ccc(C=O)cc1` as the molecule, how does the Potency read?
A: inactive

Q: For `Cc1ccc(O)c(-n2nc3ccccc3n2)c1`, which Potency is on record?
A: inactive

Q: With `CN(C)C=O` as the molecule, how does the Potency read?
A: inactive

Q: With `Cc1cccc2ccccc12` as the molecule, how does the Potency read?
A: inactive

Q: Which “viability change, negative = cytotoxic” value does the source give for `Cc1cnc(NC(=O)C2=C(O)c3ccccc3S(=O)(=O)N2C)s1` here?
A: -10.7% [at 42.5 µM] (inactive)

Q: Which Potency does the source give for `Cc1c(N(C)C)c(=O)n(-c2ccccc2)n1C` here?
A: inactive

Q: Which “viability change, negative = cytotoxic” value does the source give for `CC(=O)OC/C=C(C)/C=C/C=C(C)/C=C/C1=C(C)CCCC1(C)C` here?
A: -16.9% [at 42.5 µM] (inactive)

Q: Which Potency does the source give for `C/C=C/c1ccc(O)c(OC)c1` here?
A: inactive

Q: Which Potency does the source give for `C[C@]12C=CC(=O)C=C1CC[C@@H]1[C@@H]2C(=O)C[C@@]2(C)[C@H]1CC[C@]2(O)C(=O)CO` here?
A: inactive

Q: Which Potency does the source give for `CCCCOC(=O)CCCCCCCCC(=O)OCCCC` here?
A: inactive

Q: With `CC(C)Cc1ccc(C(C)C(=O)O)cc1` (stereo not given) as the molecule, how does the Potency read?
A: inactive

Q: With `COc1ccccc1NC(=O)CC(C)=O` as the molecule, how does the Potency read?
A: inactive

Q: With `CCCCCCCCCCCCCCCCCC(=O)OCC(O)CO` (stereo not given) as the molecule, how does the Potency read?
A: inactive

Q: Which Potency does the source give for `OC[C@@H](O)[C@@H](O)[C@H](O)[C@H](O)CO` here?
A: inactive

Q: Which Potency does the source give for `CCN1CCCC1=O` here?
A: inactive

Q: With `C=C(C)OC(C)=O` as the molecule, how does the Potency read?
A: inactive

Q: Which Potency does the source give for `CC(=O)/C=C/C1=C(C)CCCC1(C)C` here?
A: inactive

Q: For `C=CCOC(=O)CC(C)C`, which Potency is on record?
A: inactive

Q: For `C#C[C@]1(O)CC[C@H]2[C@@H]3CCC4=CC(=O)CC[C@@H]4[C@H]3CC[C@@]21CC`, which Potency is on record?
A: inactive

Q: With `CC(C)(C)NCC(O)c1ccc(O)c(CO)c1` (stereo not given) as the molecule, how does the Potency read?
A: inactive

Q: With `CC(=O)CCC(C)C` as the molecule, how does the Potency read?
A: inactive

Q: With `C=CC(=O)NC(C)(C)CS(=O)(=O)O` as the molecule, how does the Potency read?
A: inactive

Q: For `CCCCCCCCOc1ccc(C(=O)c2ccccc2)c(O)c1`, which Potency is on record?
A: inactive

Q: Which Potency does the source give for `COc1ccccc1O` here?
A: inactive

Q: For `NC(=O)N1c2ccccc2C=Cc2ccccc21`, which Potency is on record?
A: inactive

Q: For `COC(=O)C1CCC(C(=O)OC)CC1` (stereo not given), which Potency is on record?
A: inactive

Q: Which Potency does the source give for `CN/C(=C\[N+](=O)[O-])NCCSCc1ccc(CN(C)C)o1` here?
A: inactive

Q: Which Potency does the source give for `C[C@]12C[C@H](O)[C@H]3[C@@H](CCC4=CC(=O)CC[C@@]43C)[C@@H]1CC[C@@H]2C(=O)CO` here?
A: inactive

Q: Which Potency does the source give for `OCCCc1ccccc1` here?
A: inactive

Q: Which Potency does the source give for `COC1=CC(=O)C[C@@H](C)[C@]12Oc1c(Cl)c(OC)cc(OC)c1C2=O` here?
A: inactive

Assay: qHTS assay to identify small molecule agonists of the sonic hedgehog signaling (Shh) pathway (AID 1259368);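 further: NIH/3T3-derived 3T3Gli1-Luc cells carrying a stable Gli1-driven firefly luciferase reporter; nearly all actives have a fitted effect of over 15% in size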
Conditions: NIH/3T3 Gli1-Luc reporter, luciferase, 24 h, stronger effect = higher value; series mostly up to 92.4 µM; activity change: at the top concentration
Outline: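 Luminescent signal was taken as a measure of Gli1-controlled luciferase expression in stably transfected NIH/3T3-derived cells that had been treated for 24 hr with compounds delivered in DMSO.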

Q: For `COC(=O)c1ccc(C=O)cc1`, which outcome is on record?
A: inactive

Q: With `Cc1ccc(O)c(-n2nc3ccccc3n2)c1` as the molecule, how does the outcome read?
A: inactive

Q: Which outcome does the source give for `CN(C)C=O` here?
A: inactive

Q: With `Cc1cccc2ccccc12` as the molecule, how does the outcome read?
A: inactive

Q: With `Cc1cnc(NC(=O)C2=C(O)c3ccccc3S(=O)(=O)N2C)s1` as the molecule, how does the outcome read?
A: inactive

Q: With `Cc1c(N(C)C)c(=O)n(-c2ccccc2)n1C` as the molecule, how does the outcome read?
A: inactive

Q: Which outcome does the source give for `CC(=O)OC/C=C(C)/C=C/C=C(C)/C=C/C1=C(C)CCCC1(C)C` here?
A: inactive

Q: Which outcome does the source give for `C/C=C/c1ccc(O)c(OC)c1` here?
A: inactive

Q: With `C[C@]12C=CC(=O)C=C1CC[C@@H]1[C@@H]2C(=O)C[C@@]2(C)[C@H]1CC[C@]2(O)C(=O)CO` as the molecule, how does the outcome read?
A: inactive

Q: Which outcome does the source give for `CCCCOC(=O)CCCCCCCCC(=O)OCCCC` here?
A: inactive

Q: Which outcome does the source give for `CC(C)Cc1ccc(C(C)C(=O)O)cc1` (stereo not given) here?
A: inactive

Q: For `COc1ccccc1NC(=O)CC(C)=O`, which outcome is on record?
A: inactive

Q: Which outcome does the source give for `CCCCCCCCCCCCCCCCCC(=O)OCC(O)CO` (stereo not given) here?
A: inactive

Q: With `OC[C@@H](O)[C@@H](O)[C@H](O)[C@H](O)CO` as the molecule, how does the outcome read?
A: inactive

Q: With `CCN1CCCC1=O` as the molecule, how does the outcome read?
A: inactive

Q: For `C=C(C)OC(C)=O`, which outcome is on record?
A: inactive

Q: For `CC(=O)/C=C/C1=C(C)CCCC1(C)C`, which outcome is on record?
A: inactive

Q: Which outcome does the source give for `C=CCOC(=O)CC(C)C` here?
A: inactive

Q: With `C#C[C@]1(O)CC[C@H]2[C@@H]3CCC4=CC(=O)CC[C@@H]4[C@H]3CC[C@@]21CC` as the molecule, how does the outcome read?
A: inactive

Q: Which outcome does the source give for `CC(C)(C)NCC(O)c1ccc(O)c(CO)c1` (stereo not given) here?
A: inactive

Q: Which outcome does the source give for `CC(=O)CCC(C)C` here?
A: inactive

Q: For `C=CC(=O)NC(C)(C)CS(=O)(=O)O`, which outcome is on record?
A: inactive

Q: With `CCCCCCCCOc1ccc(C(=O)c2ccccc2)c(O)c1` as the molecule, how does the outcome read?
A: inactive

Q: For `COc1ccccc1O`, which outcome is on record?
A: inactive

Q: Which outcome does the source give for `NC(=O)N1c2ccccc2C=Cc2ccccc21` here?
A: inactive

Q: With `COC(=O)C1CCC(C(=O)OC)CC1` (stereo not given) as the molecule, how does the outcome read?
A: inactive

Q: For `CN/C(=C\[N+](=O)[O-])NCCSCc1ccc(CN(C)C)o1`, which outcome is on record?
A: inactive

Q: For `C[C@]12C[C@H](O)[C@H]3[C@@H](CCC4=CC(=O)CC[C@@]43C)[C@@H]1CC[C@@H]2C(=O)CO`, which outcome is on record?
A: inactive

Q: Which outcome does the source give for `OCCCc1ccccc1` here?
A: inactive

Q: With `COC1=CC(=O)C[C@@H](C)[C@]12Oc1c(Cl)c(OC)cc(OC)c1C2=O` as the molecule, how does the outcome read?
A: inactive

Assay: qHTS assay to identify small molecule antagonists of the sonic hedgehog signaling (Shh) pathway (AID 1259369); further: nearly all actives have a fitted effect of over 45% in size; further: potency means the concentration at half of the fitted maximal effect
Conditions: NIH/3T3 Gli1-Luc reporter, Shh antagonist, luminescence 24 h; series mostly up to 92.4 µM; activity change, negative = inhibition: at the top concentration
Outline: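 Screening used 3T3Gli1-Luc cells at 2,000 per well, compounds delivered in DMSO, and conditioned medium as agonist stimulus; plates incubated 24hr at 37 C and 5% CO2 before a 30min luciferase step.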

Q: For `COC(=O)c1ccc(C=O)cc1`, which Potency is on record?
A: inactive

Q: For `Cc1ccc(O)c(-n2nc3ccccc3n2)c1`, which Potency is on record?
A: 60.6 µM (active) and inactive

Q: With `CN(C)C=O` as the molecule, how does the Potency read?
A: inactive

Q: For `Cc1cccc2ccccc12`, which Potency is on record?
A: inactive

Q: With `Cc1cnc(NC(=O)C2=C(O)c3ccccc3S(=O)(=O)N2C)s1` as the molecule, how does the Potency read?
A: inactive

Q: Which Potency does the source give for `Cc1c(N(C)C)c(=O)n(-c2ccccc2)n1C` here?
A: inactive

Q: With `CC(=O)OC/C=C(C)/C=C/C=C(C)/C=C/C1=C(C)CCCC1(C)C` as the molecule, how does the Potency read?
A: 24.3 µM (active)

Q: With `C/C=C/c1ccc(O)c(OC)c1` as the molecule, how does the Potency read?
A: inactive

Q: With `C[C@]12C=CC(=O)C=C1CC[C@@H]1[C@@H]2C(=O)C[C@@]2(C)[C@H]1CC[C@]2(O)C(=O)CO` as the molecule, how does the “activity change, negative = inhibition” value read?
A: -35.2% (inactive)

Q: For `CCCCOC(=O)CCCCCCCCC(=O)OCCCC`, which Potency is on record?
A: inactive

Q: Which Potency does the source give for `CC(C)Cc1ccc(C(C)C(=O)O)cc1` (stereo not given) here?
A: inactive

Q: With `COc1ccccc1NC(=O)CC(C)=O` as the molecule, how does the Potency read?
A: inactive

Q: Which Potency does the source give for `CCCCCCCCCCCCCCCCCC(=O)OCC(O)CO` (stereo not given) here?
A: inactive

Q: With `OC[C@@H](O)[C@@H](O)[C@H](O)[C@H](O)CO` as the molecule, how does the Potency read?
A: inactive

Q: With `CCN1CCCC1=O` as the molecule, how does the “activity change, negative = inhibition” value read?
A: 1.56% (inactive)

Q: For `C=C(C)OC(C)=O`, which Potency is on record?
A: inactive

Q: For `CC(=O)/C=C/C1=C(C)CCCC1(C)C`, which Potency is on record?
A: inactive and 61.1 µM (active)

Q: Which Potency does the source give for `C=CCOC(=O)CC(C)C` here?
A: inactive

Q: For `C#C[C@]1(O)CC[C@H]2[C@@H]3CCC4=CC(=O)CC[C@@H]4[C@H]3CC[C@@]21CC`, which Potency is on record?
A: 17.2 µM (active) and 13.7 µM (active)

Q: With `CC(C)(C)NCC(O)c1ccc(O)c(CO)c1` (stereo not given) as the molecule, how does the Potency read?
A: inactive

Q: Which Potency does the source give for `CC(=O)CCC(C)C` here?
A: inactive

Q: With `C=CC(=O)NC(C)(C)CS(=O)(=O)O` as the molecule, how does the Potency read?
A: inactive

Q: Which Potency does the source give for `CCCCCCCCOc1ccc(C(=O)c2ccccc2)c(O)c1` here?
A: inactive

Q: With `COc1ccccc1O` as the molecule, how does the Potency read?
A: inactive

Q: For `NC(=O)N1c2ccccc2C=Cc2ccccc21`, which Potency is on record?
A: inactive

Q: For `COC(=O)C1CCC(C(=O)OC)CC1` (stereo not given), which Potency is on record?
A: inactive

Q: Which Potency does the source give for `CN/C(=C\[N+](=O)[O-])NCCSCc1ccc(CN(C)C)o1` here?
A: inactive

Q: Which Potency does the source give for `C[C@]12C[C@H](O)[C@H]3[C@@H](CCC4=CC(=O)CC[C@@]43C)[C@@H]1CC[C@@H]2C(=O)CO` here?
A: 2.44 µM (active) and 344 nM (active) and 750 nM (active)

Q: For `OCCCc1ccccc1`, which Potency is on record?
A: inactive

Q: With `COC1=CC(=O)C[C@@H](C)[C@]12Oc1c(Cl)c(OC)cc(OC)c1C2=O` as the molecule, how does the Potency read?
A: 4.29 µM (active) and 13.7 µM (active)
